Experimental findings from PubChem BioAssay (NCI) are described below.

About 83,000 compounds went through this panel and 20% of them were active in at least one assay; those are over-represented in the sample as a whole.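 Each cell line was grown in a 96-well plate and treated with one concentration of compound for 48 hours. Values below 10 were considered active.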 Values without a mark were called inactive. Calls of active or inactive are those of the source.

Common to all, as to assay: NCI-60 one-dose screen, 48 h (100 = growth as untreated, 0 = no growth, -100 = all killed)
Holding throughout (conditions): 10 µM unless noted

Assay [1] relates to NCI-H23 lung.
For assay [2], the system named is NCI-H322M lung.
Assay [3] has as its system HOP-62 NSCLC.
The test system of assay [4] is NCI-H460 lung.
Assay [5] concerns HOP-92 NSCLC.
The test system of assay [6] is NCI-H522 lung.
The subject of assay [7] is A549/ATCC NSCLC.
Assay [8] relates to 786-0 renal.
For assay [9], the system named is COLO 205 colon.
Assay [10] concerns DU-145 prostate.

Regarding `COC(=O)/C(CCC=C(C)C)=C1\[C@@H](OC(C)=O)C[C@@]2(C)[C@H]1CC(=O)N[C@H]1[C@@]3(C)CCNC(=O)[C@@H](C)[C@@H]3CC[C@@]12C`, the growth was 99.2% in assay [1]; 98.3% in assay [2]; 106% in assay [3]; 109% in assay [4]; 106% in [5]; 96.6% in [6]. In addition, the growth in assay [7] was 106%; in [8] it was 96.2%; in assay [9], 109%; in [10], 107%.
For the compound `CCCCC(O)(c1ccc(Cl)cc1)C(CN1CCOCC1)c1ccc(Cl)cc1` (stereo not given), the growth in assay [1] was 31.2%; in assay [2], 70.8%; in assay [3] it was 60.1%; in assay [4], 19.4%; in [5], -3.36% (active); in assay [6], 19.8%. Moreover, the growth in assay [7] is 29.6%; in [8] it was 53.8%; in assay [9], 100%; in [10] it was 58.2%.
For `COc1cc(C2C(C#N)=C(N)OC3=C2C(=O)c2ccccc2C3=O)cc(OC)c1OC` (stereo not given), the growth in [1] is 31.4%; in assay [2] it was 48.1%; in [3], 7.45% (active); in assay [4], 9.57% (active); in assay [5], 80.6%; in assay [6], -18.6% (active). Moreover, the growth was 41% in assay [7], 35.6% in assay [8], 89% in assay [9] and 25.1% in [10].
Regarding `Cc1[nH]c2ccccc2c(=O)c1CC=C(Cl)Cl`, the growth in [1] was 75.4%; in assay [2], -47.2% (active); in assay [3], -7.31% (active); in [4], -74% (active); in [5], 64.5%; in [6] it was 65.7%. The growth in [7] was 16.9%; in assay [8], -80.2% (active); in assay [9], 35%; in assay [10] it was -22.5% (active).
As for `CCOC(=O)c1ccc(N=Cc2sc(=O)[nH]c2O)cc1`, the growth in [1] was 98%; in assay [2], 101%; in assay [3], 95.4%; in [4], 101%; in [5], 90.1%; in assay [6] it was 93.7%. Moreover, the growth in assay [7] was 96.6%; in assay [8], 98.4%; in assay [9] it was 104%; in assay [10], 103%.
`Cc1cc2c(c(C)c1Cl)C(=O)/C(=C/c1cccc([N+](=O)[O-])c1)O2`: the growth in assay [1] was 90.3%; in [2], 98.7%; in assay [3] it was 107%; in assay [4] it was 101%; in assay [5], 114%; in assay [6], 80.6%. Besides, the growth in [7] was 89.6%; in [8], 101%; in assay [9], 123%; in assay [10] it was 104%.
For the compound `COC(=O)/C(CCC=C(C)C)=C1\[C@@H](OC(C)=O)C[C@@]2(C)[C@H]1C[C@@H](O)[C@H]1[C@@]3(C)CC[C@H](NCCCNCCCCNCCCN)[C@@H](C)[C@@H]3CC[C@@]12C`, the growth was 61.4% in assay [1]; 67.9% in assay [2]; 52.1% in assay [3]; 19.4% in [4]; 52.6% in assay [5]; 93.7% in assay [6]. The growth in assay [7] is 62.1%; in [8], 44.8%; in [9], 21.6%; in [10], 70.5%.
On to `N#C/C(=C1\SC(=O)CN1c1ccccc1)c1nc2ccccc2s1`, for which the growth is 75.8% in assay [1]; 102% in [2]; 94.4% in assay [3]; 97.1% in [4]; 102% in [5]; 80.5% in [6]. Further, the growth in assay [7] is 97%; in assay [8] it was 102%; in [9], 103%; in assay [10], 99.7%.
For `CCOC(=O)C(CC(=O)O)=C(C(=O)OCC)C(=O)OCC`, the growth in [1] is 105%; in assay [2] it was 114%; in assay [3] it was 104%; in [4], 107%; in assay [5] it was 89.5%; in [6], 114%. The growth in assay [7] was 101%; in assay [8], 115%; in assay [9], 121%; in [10] it was 109%.
Take `O=C(CCc1nnc2sc(Cc3ccccc3Cl)nn12)c1nc2ncccc2[nH]1`: the growth was 89.9% in assay [1]; 93.5% in [2]; 92.3% in [3]; 97.8% in assay [4]; 78.4% in [5]; 81.5% in assay [6]. Besides, the growth is 104% in [7], 105% in [8], 109% in [9] and 101% in assay [10].
Consider `O=C(NN1C(=O)CSC1c1ccc(Cl)cc1)c1[nH]c2ccc(F)cc2c1-c1ccccc1` (stereo not given), for which the growth in [1] is 57.8%; in assay [2], 82.1%; in [3], 78.1%; in [4], 5.13% (active); in [5], 46.5%; in [6], 74.4%. In addition, the growth is 26.9% in assay [7], 65.8% in assay [8], 13.6% in assay [9] and 77.2% in [10].
With `CCOC(=O)c1c(C=O)nc2ccccc2c1/C=C/c1ccc(Cl)cc1`, the growth was 100% in assay [1]; 99.8% in assay [2]; 103% in [3]; 100% in assay [4]; 92.8% in assay [5]; 78.8% in assay [6]. In addition, the growth in assay [7] was 96.4%; in [8] it was 106%; in [9], 119%; in [10], 96.3%.
As to `CN1CCN(Cc2ccc(NC(=O)c3cncc(C#Cc4nc(N)nc5[nH]ncc45)c3)cc2C(F)(F)F)CC1`, the growth was 102% in assay [1]; 114% in [2]; 122% in [3]; 112% in assay [4]; 77.8% in assay [5]; -37.1% (active) in assay [6]. Further, the growth was 103% in assay [7], 111% in assay [8], 21.6% in [9] and 74.7% in [10].
Turning to `O=C(CN1C=NC2C(N3CCOCC3)=NC=NC21)c1cccc2ccccc12` (stereo not given), the growth in assay [1] is 103%; in assay [2], 98.8%; in assay [3], 99.2%; in assay [4], 103%; in assay [5] it was 90.2%; in [6], 90.2%. Further, the growth is 90.1% in assay [7], 101% in [8], 119% in assay [9] and 105% in assay [10].
